# Source: PubChem BioAssay (Broad Institute)
# SIRT5 inh – inhibitors of human sirtuin-5 desuccinylase | Purified SirT5, succinyl-peptide AMC, trypsin-coupled fluorescence | inhibition, % at 15 µM | 330,000 tested, 1.1% active | AID 652115; in the data active = inhibition above about 15%
# PfHsp90 set2 – growth inhibition of yeast expressing Plasmodium Hsp90. S. cerevisiae expressing PfHsp90, BacTiter-Glo ATP, 48 h; yeast lacking PDR1 and PDR3 efflux regulators. AID 504621. inhibition, % at 9.4 µM. 310,000 tested, 0.32% active;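 active = every replicate shows inhibition above about 80%, whatever the replicate mean, limit read from the data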;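 note: 0% = DMSO neutral controls and 100% = 20 µM radicicol positive controls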
# CASP6 VEID inh – inhibitors of human caspase-6; AID 686996; purified caspase-6, Z-VEID-R110 cleavage fluorescence; 350,000 tested, 0.53% active; P55212; inhibition, % at 12.5 µM;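 active = mean inhibition across replicates at least about 35%, with every replicate also reaching that limit, limit read from the data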;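 note: 0% = median of neutral control wells and 100% = no fluorescence left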
# ARNT-TACC3 inh – ARNT/TACC3 interaction disruption; AlphaScreen His-ARNT PAS-B/GST-TACC3 binding, luminescence; TACC3 fragment carries E629A point mutation; inhibition, % at 9.99 µM; 390,000 tested, 0.66% active;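 active = mean inhibition of replicates at least 50% and at least half of replicates each reaching 50%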;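 note: 0% = complete ARNT plus TACC3 wells and 100% = ARNT alone without TACC3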
# NSD2 inh – inhibitors of human histone methyltransferase NSD2. O96028. NSD2 peptide methylation, AlphaScreen, 120 min. inhibition, % at 12.5 µM. 310,000 tested, 0.54% active; in the data active = inhibition above about 50%
# Numbers without * were called inactive; nt = no result given; + = active, no number; ! = not confirmed by another sample. Hits are enriched below; roughly 2.1% of the tested compounds scored in any of these assays.
SMILES,SIRT5 inh,PfHsp90 set2,CASP6 VEID inh,ARNT-TACC3 inh,NSD2 inh
O=C(C[C@H]1C[C@H]2c3cc(NC(=O)Nc4ccccc4F)ccc3O[C@H]2[C@H](CO)O1)NCc1ccc2c(c1)OCO2,0,nt,4,-1,nt
CCCCCCCCCCCCCCCC[N+](C)(C)CC,7,108*,-119,0,nt
O=C(CN1CCN(c2ncc(C(F)(F)F)cc2Cl)CC1)NCCNc1ncc(C(F)(F)F)cc1Cl,nt,100*,nt,-2,-14
O=c1[nH]c(Nc2ccccn2)cc2ccccc12,2,5,90*,19,nt
O=C(O)CN1C(=O)/C(=C\c2ccc(OC(=O)c3ccco3)cc2)SC1=S,6,2,16,9,14
Cc1c(C(=O)N/N=C/c2ccncc2)no[n+]1[O-],1,-2,7,69*,1
C[C@@H]1CN([C@H](C)CO)C(=O)c2ccccc2-c2ccccc2CO[C@H]1CN(C)C(=O)Nc1ccccc1,-3,nt,0,-9,nt
CCOC(=O)/C(=N/Nc1ccc(OC)cc1)Sc1nnc(CCc2ccccc2)n1-c1ccccc1,22*,-14,3,1,-1
Cc1ccc([C@H]2C[C@H](O)[C@@H](n3cc(COC(=O)c4ccccc4)nn3)CN2C(=O)c2cccs2)cc1,17*,nt,-1,nt,nt
Cc1ccc(NC(=O)C2CCCN(S(=O)(=O)c3cnc[nH]3)C2)c(Br)c1 (centres undefined),nt,18,1,-3,nt
C[C@@H]1CN([C@H](C)CO)C(=O)Cc2cc(NC(=O)Cc3ccccc3)ccc2O[C@@H]1CN(C)Cc1ccc(C(F)(F)F)cc1,16*,nt,1,8,nt
C[C@@H]1CN([C@@H](C)CO)C(=O)c2cc(NS(=O)(=O)c3ccc(Cl)cc3)ccc2O[C@@H](C)CCCCO[C@@H]1CN(C)Cc1ccc2c(c1)OCO2,16*,nt,-3,13,nt
C[C@@H]1CN([C@@H](C)CO)C(=O)c2cc(NS(=O)(=O)c3ccccc3)ccc2O[C@H]1CN(C)Cc1ccc(Oc2ccccc2)cc1,nt,nt,nt,6,nt
C[C@@H]1CN([C@@H](C)CO)C(=O)Cc2cc(NC(=O)CCC(F)(F)F)ccc2O[C@H]1CN(C)Cc1ccc(Oc2ccccc2)cc1,22*,nt,nt,-2,nt
COc1ccc(Nc2nc(-c3c(C)nc4ncccn34)cs2)cc1,2,12,7,46*,6
COc1ccc(NC(=O)N(C)C[C@@H]2Oc3ccc(NS(=O)(=O)c4cn(C)cn4)cc3C(=O)N([C@H](C)CO)C[C@H]2C)cc1,4,nt,4,+,nt
COc1ccc(NC(=O)Nc2ccc3c(c2)C(=O)N([C@H](C)CO)C[C@@H](C)[C@@H](CN(C)Cc2ccccc2)OCCCC[C@H](C)O3)cc1,21*,nt,-1,-3,nt
N#CC(C#N)=C(N)/C(C#N)=C/c1cc(O)c(O)c(O)c1,13,29,41*,6,nt
Cc1cc(C)n(C(=O)c2cccc([N+](=O)[O-])c2C)n1,34*,-3,1,-3,0
CC(C)CC#Cc1ccc2c(c1)O[C@@H](CN(C)C(=O)Nc1ccccc1)[C@@H](C)CN([C@@H](C)CO)S2(=O)=O,3,nt,0,-4,nt
CCCCC1=CC2=C(c3ccco3)C(=O)C(C)(OC(=O)c3ccc(OC)cc3)C(=O)C2=CN1CCCOC(C)C (centres undefined),34*,36,33,1,nt
CCNC(=O)C[C@@H]1CC[C@@H]2[C@H](COc3ccc(NC(=O)c4ccc(C(F)(F)F)cc4)cc3C(=O)N2C)O1,-3,nt,3,2,nt
COc1ccc(CN(C)C[C@H]2Oc3c(NC(=O)Nc4ccc(F)cc4)cccc3C(=O)N([C@@H](C)CO)C[C@H]2C)cc1,-1,nt,-1,20,nt
C[C@H]1CN([C@@H](C)CO)C(=O)c2cc(Br)cnc2O[C@H]1CN(C)C(=O)c1ccccn1,19*!,nt,-3,0,nt
Cc1ccccc1-c1ccc([C@H]2[C@@H](CO)N3CCCCN(C(=O)Nc4ccccc4)C[C@@H]23)cc1,1,nt,0,14,nt
SMILES,SIRT5 inh,PfHsp90 set2,CASP6 VEID inh,ARNT-TACC3 inh,NSD2 inh
CC(=O)Nc1ccc(N2C(=O)CSC2c2ccc([N+](=O)[O-])cc2)cc1 (centres undefined),27*,-5,0,-24,-1
CCOC(=O)C1CCN(Cc2ccc(O)c3ncccc23)CC1,nt,nt,nt,69*,4
COc1ccc(S(=O)(=O)NCc2ccc3c(c2)OCO3)cc1C,-2,16,3,-15,1
COc1ccc(NC(=O)Nc2ccc3c(c2)C(=O)N([C@@H](C)CO)C[C@H](C)[C@H](CN(C)Cc2ccccc2)OCCCC[C@H](C)O3)cc1,3,nt,-2,7,nt
O=[N+]([O-])c1cc([N+](=O)[O-])c(Oc2ccc(F)cc2F)cc1NN1CCCCC1,17*,7,0,39,nt
C[C@@H](NC(=O)C[C@@H]1CC[C@@H](NC(=O)C2CC2)[C@@H](CO)O1)c1ccccc1,1,nt,8,1,nt
Cc1c(N=Nc2ccc(O)cc2)c(=O)n(-c2ccccc2)n1C,6,nt,5,14,-1
Cn1c(=O)n(C)c2cc(NS(=O)(=O)c3ccc(Cl)s3)ccc21,18*,-3,2,nt,-2
COc1ccc(NC(=O)c2cc(C3CC3)nc3c2cnn3C(C)C)cc1OC,16*,46,3,11,nt
COc1ccc(-c2cc(C(=O)N3CCN(c4ncccn4)CC3)c3ccccc3n2)cc1OC,3,4,8,-16,-3
CCC(O)(CC)C(=O)NN(C(=O)CCl)c1ccccc1,4,10,13,-6,2
O=C(C[C@@H]1C[C@@H]2c3cc(NC(=O)NC4CCCC4)ccc3O[C@@H]2[C@H](CO)O1)NCc1ccncc1,0,nt,-2,2,nt
CCCCCC(=O)Nc1cc(S(=O)(=O)N2CCCCC2)ccc1N1CCCCC1,-4,-40,4,-3,-1
O=C(C1=C[C@H](C2CC2)C[C@H](OCCCCO)O1)N1CCCC1,-5,nt,0,nt,nt
C[C@@H]1CN([C@@H](C)CO)C(=O)c2cc(NS(=O)(=O)c3ccc(F)cc3)ccc2O[C@H]1CN(C)Cc1ccc(-c2ccccc2)cc1,10,nt,-1,-1,nt
O=C(O)CN1C(=O)C=CC1=O,1,nt,36*,nt,0
CCOc1ccc(C(=O)Nc2nnc(C3=COCCO3)o2)cc1,1,nt,-2,27,1
